TGFb inhibitor – blocks TGF-b signaling; AID 588855; Potency, µM (highest dose often 46.1 µM), for inactives: top-dose activity, negative = inhibition, actives largely listed as inhibitors; HepG2 CAGA-GFP TGF-b/SMAD3 reporter, GFP fluorescence, 18 h; TGF-beta stimulated, 500 pg/mL final; 1.2% of 410,000 active; further: on the % scale 0 is the no-effect control and ±100 the full control effect; nearly all actives have a fitted effect of over 65% in size
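Inhibition of TGF-beta-driven CAGA-GFP reporter expression in HEPG2 cells is measured by cellular GFP fluorescence after 18 h stimulation with 500 pg/mL recombinant TGF-beta in 1% FBS medium at 37 degrees C.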
HepG2 tox-1 – kills HepG2 cells in TGF-b inhibitor counter-screen. AID 588856. HepG2 CAGA-GFP viability, ATP luminescence, 18 h. Potency, µM (top dose mostly 46.1 µM), for the others: at the top dose activity change, negative = cytotoxicity, most hits filed as cytotoxic. 0.76% of 410,000 active
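HepG2 CAGA-GFP cells (1000/well, DMEM with 1% FBS) received compound, then TGF-beta at 500 pg/mL final, and were incubated 18 hours at 37 degrees C. Viability was read by CellTiter-Glo luminescence. Media-only wells were set as complete cell-killing and DMSO as no toxicity.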
ATXN viability – viability counter-screen for ATXN expression inhibitors. AID 651635. Potency, µM (titrated, usually from 56.7 µM), most hits filed as cytotoxic. 0.49% of 400,000 active. S2 cells (HEK-293 line with an ATXN2-luciferase reporter) viability, CellTiter-Fluor protease fluorescence, 24 h; further: nearly all actives have a fitted effect of over 40% in size
KB-3-1 cytotox – kills parental KB-3-1 adenocarcinoma cells; KB-3-1 viability, CellTiter-Glo ATP luminescence, 72 h; Potency, µM (titrated, usually from 46.1 µM), most hits filed as cytotoxic; AID 1347075; 1.4% of 400,000 active; further: on the % scale 0 is the no-effect control and ±100 the full control effect; nearly all actives have a fitted effect of over 60% in size
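Parental KB-3-1 viability, qHTS format: 72 h compound exposure, 37 °C; CellTiter-Glo; media-only wells and DMSO plates as controls; concentration-effect fits on corrected data.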
KB-V1 MDR tox – kills drug-selected multidrug resistant KB-V1 cells; KB-V1 MDR cells viability, CellTiter-Glo, 72 h; Potency, µM (titrated, usually from 46.1 µM), most hits filed as cytotoxic; 3.4% of 400,000 active; AID 1347076; further: on the % scale 0 is the no-effect control and ±100 the full control effect; nearly all actives have a fitted effect of over 60% in size
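KB-V1 MDR subline cells in DMEM (phenol-red free, 10% FBS) exposed to compounds in qHTS concentration series for 72 h at 37 degrees C. Viability read by CellTiter-Glo luminescence; concentration-effect curves fitted after normalization and correction.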
ATXN2 expr inh – reduces ATXN2 reporter expression in HEK-293 cells; HEK-293 ATXN2-luciferase reporter, luminescence, 24 h; Potency, µM (titrated, usually from 57 µM), without a hit: at the highest dose activity change, negative = inhibition, most hits filed as inhibitors; 0.72% of 360,000 active; further: on the % scale 0 is the no-effect control and ±100 the full control effect; nearly all actives have a fitted effect of over 55% in size
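ATXN2-luciferase reporter cells (luciferase flanked by upstream and downstream ATXN2 gene portions) were treated 24 h at 37 °C with compounds at up to 57 uM. SteadyGlo luminescence gave expression; GF-AFC fluorescence gave viability.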
TGFb CAGA inh – TGF-b pathway inhibition, cherry-pick retest; shares compounds with TGFb inhibitor; HepG2 CAGA-GFP TGF-b reporter, GFP fluorescence, 18 h; cells stimulated with TGF-beta, 500 pg/mL; Potency, µM (series often up to 46.1 µM), inactives show at the highest dose activity, negative = inhibition, actives largely listed as inhibitors; 63% of 1,600 active; further: on the % scale 0 is the no-effect control and ±100 the full control effect; nearly all actives have a fitted effect of over 65% in size
HepG2 tox-2 – counter-screen for TGF-b inhibitors: cytotoxicity in HepG2 cells. shares compounds with TGFb inhibitor. HepG2 CAGA-GFP viability, ATP luminescence, 18 h; cells stimulated with TGF-beta, 500 pg/mL. Potency, µM (highest dose often 46.1 µM), without a hit: at the top dose activity, negative = cytotoxicity, actives largely listed as inhibitors. 27% of 1,600 active. AID 720535; further: on the % scale 0 is the no-effect control and ±100 the full control effect; nearly all actives have a fitted effect of over 70% in size
CCL64 TGFb inh – blocks TGF-b signaling in CCL64 reporter cells; CCL64 CAGA-GFP reporter, TGF-b stimulated, GFP fluorescence, 18 h; Potency, µM (doses to about 46.1 µM), for the others: at the top dose activity, negative = inhibition, usual class: inhibitors; shares compounds with TGFb inhibitor; AID 720536; 41% of 1,600 active; further: nearly all actives have a fitted effect of over 65% in size
TGFb COP inh – blocks TGF-b signaling in HepG2 COP reporter; Potency, µM (top dose mostly 46.1 µM), for the others: at the highest dose activity, negative = inhibition, actives largely listed as inhibitors; 3% of 1,600 active; HepG2 COP-GFP TGF-b reporter, GFP fluorescence, 18 h; cells stimulated by added recombinant TGF-beta; shares compounds with TGFb inhibitor; further: nearly all actives have a fitted effect of over 70% in size
* = called active by the depositor; i = inactive; ? = inconclusive; . = no result shown; ! = not active in a repeat. An excerpt weighted towards active compounds, which were near 5.9% of everything screened. The call rests on the fitted dose curve; in most records, active means well fitted curve in the direction sought with a large enough effect; inconclusive means small, poorly fitted or top-dose-only effect, or another doubt; inactive means no such curve, though single readings can be large; an effect the other way counts as inactive or inconclusive. Potency means the concentration at half of the fitted maximal effect.

SMILES	TGFb inhibitor	HepG2 tox-1	ATXN viability	KB-3-1 cytotox	KB-V1 MDR tox	ATXN2 expr inh	TGFb CAGA inh	HepG2 tox-2	CCL64 TGFb inh	TGFb COP inh
O=C(NCc1cccnc1)c1cnn(-c2ncc3c(n2)-c2ccccc2CCC3)c1C1CC1	.	.	i	.	.	.	.	.	.	.
CCOc1ccc(CCN2C(=S)N([C@@H](CC(C)C)CN3CCCC3CN3C(=S)NC[C@@H]3Cc3ccc(O)cc3)C[C@@H]2Cc2ccc(O)cc2)cc1 (stereo partly drawn)	7.1µM*	13µM*	?	?	?	?	21µM*	?	13µM*	53%
CC(C)N1CCN(CCCc2ccccc2)CC1CCO (stereo not drawn)	1%	-37%	i	i	i	4%	.	.	.	.
CN(CC(=O)Nc1cccc(S(=O)(=O)N2CCCC2)c1)CC(=O)Nc1ccc(Cl)c(C(F)(F)F)c1	16µM*	-14%	?	?	i	?	16µM*	?	29µM*	60%
CC(C)C[C@H]1CN([C@@H](Cc2ccc(O)cc2)CN2CCC[C@@H]2CN2C(=S)NC[C@@H]2Cc2ccccc2)C(=S)N1CC1CCCCCC1	10µM*	-5%	?	i	i	?	?	-9%	?	28%
O=C(NCc1ccco1)c1nc2c(nnn2Cc2ccccc2Cl)c(=O)[nH]1	2.8µM*	-34%	?	?	i	16µM*	5.8µM*	?	8.2µM*	27%
O=C(CSc1c2c(nc3ccccc13)CCC2)Nc1ccc(F)cc1	?	-19%	.	.	.	.	.	.	.	.
CC(=O)Nc1ccc(NC(=O)C2CCCN(c3ncccn3)C2)cc1 (stereo not drawn)	-16%	0%	i	i	i	8%	.	.	.	.
Nc1[nH][nH]c(=O)c1N=Nc1cccc(Cl)c1	?	0%	?	i	?	-25%	.	.	.	.
C=CCC[C@H](Cc1ccc(F)cc1)C(=O)OC[C@@H](Cc1c[nH]c2ccccc12)NC(=O)[C@H](CC=C)CC(=O)N(CCO)Cc1ccccc1	11µM*	-19%	20µM*	?	?	?	12µM*	?	18µM*	29%
Cc1ccc(NC(=O)c2sc3nc(C)cc(C)c3c2N)cc1	1%	-13%	.	i	i	134%	.	.	.	.
Cc1ccc2c(c1)CN(CCNC(=O)c1cccc(Cn3cccn3)c1)CC(C)O2 (stereo not drawn)	.	.	i	.	.	.	.	.	.	.
CN(Cc1ccccc1)/[N+]([O-])=N/Oc1ccc([N+](=O)[O-])cc1[N+](=O)[O-]	?	-95%	.	.	.	.	.	.	.	.
Cc1cccc(C(=O)Nc2ccc(OCc3cc(=O)n4ccc(C)cc4n3)cc2)c1	18%	0%	.	i	i	.	.	.	.	.
CN(c1ccccc1)S(=O)(=O)c1ccc(NC(=O)c2nc(S(C)(=O)=O)ncc2Cl)cc1	5.6µM*	5.6µM*	16µM*	?	?	14µM*	2.9µM*	4.1µM*	1.8µM*	6.5µM*
Cc1ccc(S(=O)(=O)N2C[C@H]3N(C(=O)OC(C)C)N(C(=O)OC(C)C)C[C@H](OC(=O)NCc4ccccc4)[C@@]3(O)C2)cc1	?	-7%	?	i	i	-22%	.	.	.	.
Cc1cc(Nc2nc3ccccc3[nH]c2=O)n(-c2ccccc2)n1	10µM*	-5%	i	i	?	-1%	8.2µM*	-25%	12µM*	43%
COc1ccc(C(NC(C)=O)c2cc(Cl)c3cccnc3c2O)cc1 (stereo not drawn)	7.1µM*	-43%	i	?	i	4.5µM*	?	?	13µM*	20%
O=C(CSc1nc(=O)n(Cc2cccnc2)c2c1CCC2)Nc1cccc(Cl)c1	-9%	-1%	i	i	i	-5%	.	.	.	.
O=[N+]([O-])c1cccc(S(=O)(=O)Nc2nc3ccccc3nc2Nc2cccc(S(=O)(=O)N3CCCCC3)c2)c1	4.5µM*	-32%	?	i	?	?	3.3µM*	6.5µM*	2.9µM*	1%
CCCOc1ccccc1N/C(=N/c1nc(C)cc(C)n1)NC(=O)COc1ccc(OC)cc1	10µM*	-7%	i	i	i	-34%	13µM*	-27%	?	24%
Cc1cc(Nc2ccccc2C(=O)O)ccc1Cl	.	.	i	.	.	.	.	.	.	.
COc1cc(O)c(C(CC(=O)N2CCCC2)c2cc(OC)c(OC)c(OC)c2)c(OC)c1 (stereo not drawn)	31%	19%	i	i	i	9%	5%	1%	-13%	-7%
FC(F)Oc1ccc(-c2csc(=Nc3cccnc3)n2CC2CCCO2)cc1 (stereo not drawn)	?	-54%	i	i	i	-27%	12%	-30%	-5%	24%
CCOC(=O)c1ccc(NC(=O)c2nc(S(=O)(=O)Cc3ccccc3)ncc2Cl)cc1	3.5µM*	6.3µM*!	20µM*	21µM*	?	?	4.6µM*	6.5µM*	2.3µM*	13µM*
COc1cccc(C2c3cc4c(cc3OC(NNC(N)=O)C2C)OCO4)c1O (stereo not drawn)	10µM*	3%	?	1.5µM*	4.6µM*	10%	8.2µM*	-19%	?	-15%
COc1cccc(-n2c(SCc3cccc(C)c3)nc3c([nH]c4ccccc43)c2=O)c1	?	-55%	i	i	i	10%	.	.	.	.
C/C(=N\OCC(=O)NCC(F)(F)F)c1cc2ccccc2o1	-23%	1%	i	i	i	67%	.	.	.	.
COc1ccc(C(=O)NCCN(C)C)c2nc3ccccc3cc12	7.1µM*	9%	?	?	8.2µM*	3.4µM*	10µM*	4.6µM*	?	39%

Screens: PubChem, National Center for Advancing Translational Sciences (NCATS)
